# According to PubChem BioAssay (NCATS):
# Results filed as inconclusive are left out. A call without a number means that no potency is given here. A number with no mark means an inactive call. Active and inactive are the calls of the source. Unless noted, the call rests on the fitted dose curve; in most records, active means well fitted curve in the direction sought with a large enough effect; inconclusive means small, poorly fitted or top-dose-only effect, or another doubt; inactive means no such curve, though single readings can be large; an effect the other way counts as inactive or inconclusive. Where a SMILES comes first, the peptide text is derived from it. Bridges are numbered along the chain shown (N, C = ends). [ ]: non-standard residue; d: D form. The star is where a group is joined. X1 = CCC(C)C(N)C1=NC(C(=O)*)CS1; dOrn = NCCC[C@@H](N)C(=O)O
# Legend:
# [1] = target: Calcium and integrin-binding protein 1 (Homo sapiens) (UniProt Q99828); assay: Primary qHTS for Identification of Calcium Integrin Binding Protein 1 (CIB1) Competitor (AID 1508620);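 further: GST tagged CIB1 binding a fluorescein labelled alphaIIb integrin peptide tracer; top concentration of the series differs between compounds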
# Calcium and integrin-binding protein 1 (Homo sapiens), sequence (Q99828 whole entry, looked up): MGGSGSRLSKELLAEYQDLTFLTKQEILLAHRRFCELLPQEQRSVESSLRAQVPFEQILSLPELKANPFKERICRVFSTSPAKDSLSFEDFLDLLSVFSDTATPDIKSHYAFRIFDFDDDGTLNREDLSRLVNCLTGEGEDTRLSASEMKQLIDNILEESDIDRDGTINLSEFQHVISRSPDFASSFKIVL
# Method in brief: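 Fluorescence polarization competition: CIB1-GST (1 uM final) preincubated with compound 15 min at room temperature, then FITC-labeled alphaIIb peptide (100 nM final) added for another 15 min. Polarization read at Ex 480/Em 540.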
# [2] = qHTS to identify inhibitors of the type 1 interferon - major histocompatibility complex class I in skeletal muscle: primary screen against the NCATS Mechanism Interrogation Plate v5.0 (MIPE) Libary (AID 1347411); further: nearly all actives have a fitted effect of over 65% in size; further: potency means the concentration at half of the fitted maximal effect
# Method in brief: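 Luminescence from HiBiT-tagged endogenous HLA-B*08:01 served as the MHC class I read-out. CRISPR-engineered C25cl48 human myoblasts received 4.0 ng/ml IFN-beta plus compound for 24 hrs, with an 11-point, 1:3 series topping at 46 uM final.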
# [3] = target: Cytochrome P450 3A4 (Homo sapiens) (UniProt P08684); assay: Cytochrome P450 family 3 subfamily A member 4 (CYP3A4) small molecule antagonists: luciferase qHTS assay (AID 1645841; active means well fitted curve in the direction sought with a large enough effect in the repeat runs; an effect the other way counts as inactive or inconclusive; further: nearly all actives have a fitted effect of over 45% in size)
# Cytochrome P450 3A4 (Homo sapiens), sequence (P08684 whole entry, looked up): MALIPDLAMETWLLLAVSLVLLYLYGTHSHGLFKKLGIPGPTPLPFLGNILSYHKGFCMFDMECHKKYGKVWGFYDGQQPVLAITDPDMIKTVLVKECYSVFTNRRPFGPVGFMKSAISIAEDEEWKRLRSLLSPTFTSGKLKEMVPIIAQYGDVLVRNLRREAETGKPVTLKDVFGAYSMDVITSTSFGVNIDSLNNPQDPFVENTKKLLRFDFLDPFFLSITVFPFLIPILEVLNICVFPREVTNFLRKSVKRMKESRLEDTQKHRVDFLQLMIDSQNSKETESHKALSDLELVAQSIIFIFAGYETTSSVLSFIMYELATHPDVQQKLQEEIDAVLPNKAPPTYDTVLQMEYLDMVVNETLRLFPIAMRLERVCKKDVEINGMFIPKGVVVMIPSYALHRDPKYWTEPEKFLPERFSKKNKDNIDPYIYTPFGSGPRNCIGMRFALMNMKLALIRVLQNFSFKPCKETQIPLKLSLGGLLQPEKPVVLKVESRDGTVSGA
# Method in brief: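 P450-Glo CYP3A4 enzyme with proluciferin substrate was preincubated with DMSO-dissolved compounds for 10 min at room temperature. NADPH regeneration solution started a 1 h reaction. Detection reagent stopped it, and luminescence was read after 20 min.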
# [4] = target: Cytochrome P450 2C9 (Homo sapiens) (UniProt P11712); assay: Cytochrome P450 family 2 subfamily C member 9 (CYP2C9) small molecule antagonists: luciferase biochemical (cell-free) qHTS assay (AID 1645842; active means well fitted curve in the direction sought with a large enough effect in the repeat runs; an effect the other way counts as inactive or inconclusive; further: nearly all actives have a fitted effect of over 55% in size; further: potency means the concentration at half of the fitted maximal effect; on activity change, negative = inhibition: series mostly up to about 57 µM)
# Cytochrome P450 2C9 (Homo sapiens), sequence (P11712 whole entry, looked up): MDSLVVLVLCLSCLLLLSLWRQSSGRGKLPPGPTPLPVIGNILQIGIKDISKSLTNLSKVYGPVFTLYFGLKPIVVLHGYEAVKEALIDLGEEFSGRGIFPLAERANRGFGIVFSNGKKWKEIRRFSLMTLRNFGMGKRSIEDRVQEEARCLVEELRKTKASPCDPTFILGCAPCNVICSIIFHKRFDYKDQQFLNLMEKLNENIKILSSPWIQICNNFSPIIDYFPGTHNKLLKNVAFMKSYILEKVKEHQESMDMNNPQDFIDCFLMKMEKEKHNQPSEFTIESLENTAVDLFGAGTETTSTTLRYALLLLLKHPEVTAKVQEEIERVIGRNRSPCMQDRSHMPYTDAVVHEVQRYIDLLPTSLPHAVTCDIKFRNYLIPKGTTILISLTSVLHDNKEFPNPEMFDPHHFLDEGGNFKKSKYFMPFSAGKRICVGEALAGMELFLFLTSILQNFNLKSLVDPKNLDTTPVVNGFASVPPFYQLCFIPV
# Method in brief: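 Luminescence, after 20 min with luciferin detection reagent, reflected CYP2C9 turnover during a 1 h NADPH-driven reaction at 37C. Enzyme-substrate mix contained 0.4% bovine serum albumin and was preincubated with compound 10 min at room temperature.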
# [5] = target: Calcium and integrin-binding protein 1 (Homo sapiens) (UniProt Q99828); assay: Confirmatory qHTS for Identification of Calcium Integrin Binding Protein 1 (CIB1) Competitor (AID 1508617); further: nearly all actives have a fitted effect of over 65% in size; further: potency means the concentration at half of the fitted maximal effect
# Method in brief: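 Binding competition between test compounds and fluorescent alphaIIb peptide for 1 uM CIB1-GST is monitored by FP at 480/540 nm. Final compound range is up to 114 uM; unlabeled peptide serves as reference competitor.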
# [6] = target: Cytochrome P450 2D6 (Homo sapiens) (UniProt P10635); assay: Cytochrome P450 family 2 subfamily D member 6 (CYP2D6) small molecule antagonists: luciferase biochemical (cell-free) qHTS assay (AID 1645840; active means well fitted curve in the direction sought with a large enough effect in the repeat runs; an effect the other way counts as inactive or inconclusive; further: nearly all actives have a fitted effect of over 55% in size; further: potency means the concentration at half of the fitted maximal effect; on activity change, negative = inhibition: series mostly up to about 57 µM)
# Cytochrome P450 2D6 (Homo sapiens), sequence (P10635 whole entry, looked up): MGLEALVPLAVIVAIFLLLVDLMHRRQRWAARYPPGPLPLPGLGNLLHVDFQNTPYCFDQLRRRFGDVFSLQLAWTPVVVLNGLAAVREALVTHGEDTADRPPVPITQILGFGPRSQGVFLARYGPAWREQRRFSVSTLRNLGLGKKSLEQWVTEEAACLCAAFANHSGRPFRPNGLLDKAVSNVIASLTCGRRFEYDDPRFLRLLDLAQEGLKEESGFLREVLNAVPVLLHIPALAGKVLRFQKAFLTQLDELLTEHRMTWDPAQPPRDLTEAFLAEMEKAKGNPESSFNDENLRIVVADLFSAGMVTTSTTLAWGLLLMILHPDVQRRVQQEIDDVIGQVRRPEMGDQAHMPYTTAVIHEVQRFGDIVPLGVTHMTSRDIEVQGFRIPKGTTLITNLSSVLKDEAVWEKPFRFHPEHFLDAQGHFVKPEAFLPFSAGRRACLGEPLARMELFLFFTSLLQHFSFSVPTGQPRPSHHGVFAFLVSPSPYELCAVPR
# Method in brief: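 P450-Glo luminescent screen: recombinant CYP2D6 enzyme–proluciferin substrate mix preincubated with compound 10 min at room temperature, then NADPH regeneration added for 1 h at room temperature. Detection reagent added for 20 min; luciferin light read as relative luminescence units.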
# [7] = target: N-terminal Xaa-Pro-Lys N-methyltransferase 1 (Homo sapiens) (UniProt Q9BV86); assay: Confirmatory qHTS for Inhibitors of N-terminal methyltransferase 1 (NTMT1): MTaseGlo Assay (AID 1645874); further: nearly all actives have a fitted effect of over 65% in size; further: potency means the concentration at half of the fitted maximal effect;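 on activity change, negative = inhibition: luminescence from SAH made as NTMT1 methylates SPKRIA peptide using SAM; series mostly up to about 100 µM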
# N-terminal Xaa-Pro-Lys N-methyltransferase 1 (Homo sapiens), sequence (Q9BV86 whole entry, looked up): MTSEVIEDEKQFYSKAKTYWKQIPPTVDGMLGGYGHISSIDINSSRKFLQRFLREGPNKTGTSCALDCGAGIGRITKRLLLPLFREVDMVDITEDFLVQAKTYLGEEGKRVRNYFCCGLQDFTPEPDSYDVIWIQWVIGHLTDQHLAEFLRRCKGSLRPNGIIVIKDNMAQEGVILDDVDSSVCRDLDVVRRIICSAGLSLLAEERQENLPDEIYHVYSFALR
# Method in brief: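 Compounds are incubated with 125 nM NTMT1 and 100 uM SAM for 15 min before the SPKRIA peptide (1 uM) starts a 30 min room-temperature methylation. SAH is measured by coupled luciferase luminescence and curves fitted to a Hill equation.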
structure (smiles),measurement,setting,value
C[C@]12CCC(=O)C=C1[C@@H](O)C[C@@H]1[C@@H]2[C@@H](O)C[C@@]2(C)[C@H]1CC[C@]2(O)C(=O)CO,Potency,[1],inactive
O=C(NC[C@H](O)CN1CCc2ccccc2C1)c1cc(NC2COC2)ncn1,Potency,[2],inactive
same,Potency,[1],inactive
same,Potency,[3],inactive
same,Potency,[4],inactive
OC[C@H]1O[C@@H](Oc2ccc(O)c3cccc(O)c23)[C@H](O)[C@@H](O)[C@@H]1O,Potency,[5],11.2 µM (active)
Cc1nnc(C(C)C)n1C1CC2CCC(C1)N2CC[C@H](NC(=O)C1CCC(F)(F)CC1)c1ccccc1 (stereo not given in full),Potency,[2],inactive
same,Potency,[1],inactive
same,Potency,[4],inactive
CC1CC(=O)C2=C(O1)OC1(C)CCC3C(C)(C)C=CC(=O)C3(C)C1C2 (stereo not given),Potency,[1],inactive
CCCCN(CCCC)C(=O)CN1C[C@H](c2ccc3c(c2)OCO3)[C@@H](C(=O)O)[C@@H]1c1ccc(OC)cc1,Potency,[2],inactive
same,Potency,[1],inactive
same,Potency,[6],19 µM (active)
same,Potency,[4],21.3 µM (active)
C/C(=C/CO)CC[C@@H]1[C@@]2(C)CCC[C@](C)(C(=O)O)C2CC[C@@]1(C)O (stereo not given in full),Potency,[1],inactive
CCS(=O)(=O)N1CCC([C@@H](C)n2c(C)c(C(=O)NCc3c(OC)cc(C)[nH]c3=O)c3ccccc32)CC1,Potency,[2],inactive
same,Potency,[6],inactive
CN(C)C/C=C/C(=O)Nc1ccc(C(=O)Nc2cccc(Nc3ncc(Cl)c(-c4c[nH]c5ccccc45)n3)c2)cc1,Potency,[2],0.294 µM (active)
same,Potency,[1],inactive
same,Potency,[6],inactive
same,Potency,[4],7.56 µM (active)
O=C(/C=C/c1ccccc1)OCC1=CC[C@@H]2C(C(=O)O)=CO[C@@H](O[C@@H]3O[C@H](CO)[C@@H](O)[C@H](O)[C@H]3O)[C@H]12,Potency,[1],inactive
C=CC(C)(O)CO[C@@H]1O[C@H](CO)[C@@H](O)[C@H](O)[C@H]1O (stereo not given in full),Potency,[1],inactive
C[C@H](CCC(=O)O)[C@H]1CC[C@H]2[C@@H]3[C@H](O)C[C@@H]4C[C@H](O)CC[C@]4(C)[C@H]3CC[C@]12C,Potency,[2],inactive
same,Potency,[6],inactive
CC1CCCC2OC2C(=O)c2c(O)cc(O)cc2CC(=O)O1 (stereo not given),Potency,[1],inactive
O=c1ccn([C@@H]2O[C@H](CO)[C@@H](O)[C@H]2O)c(=O)[nH]1,Potency,[2],inactive
same,Potency,[1],inactive
same,Potency,[6],inactive
same,Potency,[4],inactive
CON(C)C(=O)N1N=C(c2cc(F)ccc2F)S[C@@]1(CCCN)c1ccccc1,Potency,[2],inactive
same,Potency,[1],inactive
same,Potency,[6],19 µM (active)
same,Potency,[4],3.01 µM (active)
CC[C@@H](c1ccc(F)c(F)c1)n1c(C(=O)OC)c(-c2ccno2)[nH]c1=S,Potency,[5],inactive
same,Potency,[6],inactive
same,Potency,[4],0.756 µM (active)
same,Potency,[7],inactive
CCC(C)C(N)C1=NC(C(=O)N[C@@H](CC(C)C)C(=O)N[C@H](CCC(=O)O)C(=O)N[C@H](C(=O)N[C@H]2CCCCNC(=O)[C@H](CC(N)=O)NC(=O)[C@@H](CC(=O)O)NC(=O)[C@H](Cc3cnc[nH]3)NC(=O)[C@@H](Cc3ccccc3)NC(=O)[C@H]([C@@H](C)CC)NC(=O)[C@@H](CCCN)NC2=O)[C@@H](C)CC)CS1 (stereo not given in full) (X1-L[dE]IK[dOrn]I[dF]H[dD]N; lactam 4-C),Potency,[2],inactive
same,Potency,[1],inactive
same,Potency,[6],inactive
same,Potency,[7],2.94 µM (active)
C=C1CC[C@@H]2[C@](C)(CO)[C@H](O)CC[C@@]2(C)[C@@H]1C/C=C1/C(=O)OC[C@H]1O,Potency,[2],11.7 µM (active)
same,Potency,[6],inactive
same,Potency,[4],inactive
CC(C)c1cc2c(c(O)c1O[C@@H]1O[C@H](CO)[C@@H](O)[C@H](O)[C@H]1O)CC1(O)CCC(O)C(C)(C)C1CC2 (stereo not given in full),Potency,[1],inactive
Cc1cc(Nc2ncc(Cl)c(Nc3ccccc3S(=O)(=O)C(C)C)n2)c(OC(C)C)cc1C1CCNCC1,Potency,[2],20.8 µM (active)
same,Potency,[1],inactive
same,Potency,[6],16.9 µM (active)
same,Potency,[4],3.38 µM (active)
CC1(C)NC2N(C1=O)c1ccccc1C2(O)CC(C(=O)O)n1cnc2ccccc2c1=O (stereo not given),Potency,[1],inactive
COc1cc(C(O)C(CO)Oc2ccc(CCCO[C@@H]3O[C@@H](C)[C@H](O)[C@@H](O)[C@H]3O)cc2OC)ccc1O (stereo not given in full),Potency,[1],inactive
C=C1CC23CC1(O)CCC2C1=CC2OC(=O)C(C)(C2O)C1C3C(=O)O (stereo not given),Potency,[1],inactive
CC1CCC2(O1)C(C)(C)CC(O[C@@H]1O[C@H](CO[C@@H]3OC[C@](O)(CO)[C@H]3O)[C@@H](O)[C@H](O)[C@H]1O)CC2(C)O (stereo not given in full),Potency,[1],inactive
COc1ccc(C(OC2OC(CO)C(O)C(O)C2O)C(C)O)cc1 (stereo not given),Potency,[1],inactive
COC1C2=C(COC2=O)C2(C)CCCC(C)(CO)C2C1OC(=O)c1ccccc1 (stereo not given),Potency,[1],inactive
COc1ccc(/C=C/C(=O)O[C@H]2[C@@H]3C=CO[C@@H](O[C@@H]4O[C@H](CO)[C@@H](O)[C@H](O)[C@H]4O)[C@@H]3[C@@]3(CO)O[C@@H]23)cc1O,Potency,[1],inactive
O=C(O[C@H]1[C@@H]2C=CO[C@@H](O[C@@H]3O[C@H](CO)[C@@H](O)[C@H](O)[C@H]3O)[C@@H]2[C@@]2(CO)O[C@@H]12)c1ccc(O)cc1,Potency,[1],inactive
C[C@]12CCC[C@](C)(C(=O)O)C1CCC13C=C(CO)C(CCC12)C3 (stereo not given in full),Potency,[1],inactive
C[C@@H]1O[C@@H](O[C@@H]2[C@@H](O)[C@H](O[C@@H]3[C@@H](O)[C@@H](O)[C@H](O[C@H]4[C@H](OC(=O)[C@]56CCC(C)(C)C[C@H]5C5=CCC7[C@@]8(C)C[C@H](O)[C@H](O[C@@H]9O[C@@H](C)[C@H](O)[C@@H](O)[C@H]9O)[C@@](C)(CO)C8CC[C@@]7(C)[C@]5(C)C[C@H]6O)O[C@H](C)[C@H](O)[C@@H]4O)O[C@H]3C)OC[C@H]2O)[C@H](O)[C@H](O)[C@H]1O (stereo not given in full),"activity change, negative = inhibition",[1],1.34% [at 12.4 µM]
